Consider four compounds from PubChem BioAssay.

“And” between values parts separate entries of the source, which are not always exact repeats. Equal entries are not always repeated. The source made the active and inactive calls.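 Rule for the calls, unless noted: active = compounds whose cell count with miR-34 switched on is under 0.7 times the count with it off; inactive = the rest.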

Assay [1] relates to Hepatitis C virus NS3 helicase. In words: HCV NS3 helicase inhibitors, primary screen, biochemical, fluorescence polarization, LOPAC1280 library (AID 687035; in the data active = inhibition above about 37%). As to conditions: Purified HCV NS3 helicase, Cy5-dT15 ssDNA binding fluorescence polarization; stronger effect = higher value; concentration not given here. For orientation: Polarisation of emitted light reports the rotation of a fluorescent probe.

A short description of assay [2]: Cy5 fluorescence quenching or enhancement artefacts, artefact control for HCV NS3 helicase inhibitor project, biochemical, LOPAC1280 (AID 687037; call rule not given here). As to conditions: Cy5-DNA-NS3h complex fluorescence interference counterscreen.
A short description of assay [3]: sensitizers of A549 cells to miR-34 induction, primary screen, imaging, A549 dox-inducible miR-34, nuclei and caspase counts (AID 1347080). As to conditions: A549 miR-34 inducible, Hoechst nuclei count, 48 h.
Assay [4] is described as follows: phospholipid biosynthesis inhibitors in animal cells, primary screen, cell-based, LOPAC library, screen 4 (AID 1347384; call rule not given here). As to conditions: phospholipid biosynthesis inhibition screen, at 10 µM.
Assay [5] can be described thus: survival rescue of mitochondrial mutant cells in low glucose, primary screen, MELAS cybrids, Rieske KO mouse fibroblasts, CellTiter-Glo (AID 1508586;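 active = mean z-score across replicates of 1.96 or higher in either the MELAS or the Rieske mutant cell line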;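 note: z relative to plate mean and SD of compound and empty wells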). On the technique in general: Cellular ATP, detected with luciferase, serves as a proxy for viable cell number.
A short description of assay [6]: viability rescue of complex I mutant cybrids, primary screen, cell-based, galactose medium, ATP luminescence (AID 1645843;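 active = z-score of at least 1.8 in each of two replicates, scored against plate mean and spread of sample wells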;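 note: positive z means more ATP and so rescue of galactose-driven cybrid death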). As to conditions: complex I mutant cybrid cells, 72 h, stronger effect = higher value.
Assay [7] in a line: circadian clock period modulators, cell-based, LOPAC library, luminescence reporter (AID 2774; call rule not given here;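 note: values are relative to mean of DMSO wells on each plate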). As to conditions: circadian reporter cells, at 7 µM, actives lie on both sides.
[8] abbreviates: stronger effect = lower value, cell number ratio, induced over uninduced.
Setting [9] is: measured here: relative caspase fold change +Dox/-Dox.
[10] abbreviates: measured here: total cells with miR-34 induction, stronger effect = lower value.
Setting [11] is: measured here: total cells without miR-34 induction.
The mark [12] stands for this setting: MELAS cybrid survival, CellTiter-Glo 48 h, stronger effect = higher value.
[13] abbreviates: Rieske KO mouse fibroblast survival, CellTiter-Glo 72 h.

In general, inhibition refers to the drop in the measured response relative to a control, in per cent. With `Cc1nn(-c2ccccc2)c(C)c1C=NN1CCN(Cc2ccccc2)CC1`, the inhibition in assay [1] is -4% (inactive). In assay [2], the fluorescence ratio (interference) was 1 (inactive). Moreover, the fold change was 0.991 (inactive) and 0.89 (inactive) in assay [3] (setting [8]); 1.98 and 0.283 in assay [3] (setting [9]). Moreover, the cell count is 8530 and 7580 in assay [3] (setting [10]); 8610 and 8510 in assay [3] (setting [11]). For the same compound, the compound was called inactive in assay [4]. Also, the z-score in assay [5] (setting [12]) was 1.46 (inactive); in assay [5] (setting [13]) it was -0.978; in assay [6] it was -0.13 (inactive).

Regarding `CC(N)C1CCC(C(=O)Nc2ccncc2)CC1` (centres undefined), in assay [7], the period change is 0 h (inactive). Besides, in assay [1], the inhibition was -1% (inactive). The fluorescence ratio (interference) in assay [2] was 1 (inactive). Further, the fold change was 0.953 (inactive) and 0.841 (inactive) in assay [3] (setting [8]); 1.2 and 0.911 in assay [3] (setting [9]). Moreover, the cell count was 10100 and 7170 in assay [3] (setting [10]); 10600 and 8530 in assay [3] (setting [11]). For the same compound, the compound was classed as inactive in assay [4]. Further, the values for the z-score in assay [5] (setting [12]), in assay [5] (setting [13]) and in assay [6] were -0.271 (inactive), 0.184 and -0.475 (inactive), respectively.

For `CCC(CO)Nc1nc(NCc2ccccc2)c2ncn(C(C)C)c2n1` (centres undefined), the period change in assay [7] was 1.22 h (active). Moreover, the inhibition in assay [1] is 0% (inactive). Further, the fluorescence ratio (interference) in assay [2] was 1 (inactive). Moreover, the fold change was 1.36 (inactive) and 0.915 (inactive) in assay [3] (setting [8]); 0.998 and 1.15 in assay [3] (setting [9]). Also, the cell count was 1560 and 4690 in assay [3] (setting [10]); 1150 and 5130 in assay [3] (setting [11]). Besides, the call in assay [4] was inactive. In addition, the z-score in assay [5] (setting [12]) was -0.381 (inactive); in assay [5] (setting [13]) it was 0.0764; in assay [6], -0.51 (inactive).

Regarding `CCOC(=O)C(CCc1ccccc1)NC1CCc2ccccc2N(CC(=O)O)C1=O` (centres undefined), the fold change in assay [3] (setting [8]) was 0.901 (inactive) and 0.923 (inactive) and 1.08 (inactive); in assay [3] (setting [9]), 1.61 and 0.619 and 0.514. Also, the cell count in assay [3] (setting [10]) was 9200 and 8490 and 8200; in assay [3] (setting [11]), 10200 and 9200 and 7620. Moreover, the z-score is 0.349 (inactive) and -0.387 (inactive) in assay [5] (setting [12]); -0.629 and -0.0664 in assay [5] (setting [13]); 0.855 (inactive) and 0.665 (inactive) in assay [6].
